Screening data: PubChem BioAssay, several laboratories
Cardiac RTF inh: cardiac RTF calcium desensitization; IANBD-labeled cardiac RTF, Ca2+ fluorescence; inhibition, % at 7.15 µM; 340,000 tested, 0.12% active; P19429+P45379;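 active = inhibition above the mean inhibition of all tested compounds plus 3 SD, cut at about 17% in these data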;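 note: assay run at fixed EC70 calcium of 1.6 mM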
IDE inh: cellular human IDE inhibition | inhibition, % at 5.59 µM | HEK cells, FAbetaB cleavage, fluorescence polarization | P14735 | 320,000 tested, 0.41% active;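 active = percent inhibition above the average of all tested compounds plus 3 SD, set per screening campaign, cut at about 16% in these data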;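 note: IDE supplied by intact live HEK cells; FP after avidin binding of uncleaved biotin substrate so inhibition keeps polarization high; 0% = DMSO wells and 100% = 60 µM reference IDE inhibitor Ii1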
IDE cell activ: boosts human insulin-degrading enzyme activity in HEK cells; 340,000 tested, 0.073% active; activation, % at 5.96 µM; P14735; FAbeta-B cleavage, fluorescence polarization; 0% vehicle, 100% cell-free pure enzyme wells;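 active = activation above the mean of all tested compounds plus 3 SD, set per screening campaign, cut at about 17% in these data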
TPT1 inh: inhibitors of Candida albicans tRNA 2'-phosphotransferase TPT1 | recombinant caTPT1, FP RNA substrate dephosphorylation | inhibition, % at 5 µM | 300,000 tested, 0.81% active | AID 1962;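 active = inhibition above the mean of all tested compounds plus 3 SD, set per screening campaign, cut at about 24% in these data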;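 note: plate controls were DMSO alone for no effect and ferristatin control at 100 nM for full effect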
CRFBP-R2 agonist: agonists of human CRF-binding protein/CRF-R2 receptor complex; HEK293 CRF-R2/CRF-BP, calcium dye fluorescence (FLIPR); percent of saturating CRF peptide response; activation, % at 13.2 µM; 350,000 tested, 0.46% active;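 active = activation of at least 50%, plus an integration ratio under a set limit after plate pattern correction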;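 note: plate controls were neutral control wells without compound for no effect and CRF at EC100 for full effect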
RTF Ca sens act: increases calcium sensitivity of human cardiac regulated thin filaments; P19429+P45379; IANBD-labeled TnC RTF fluorescence at EC20 calcium; 0% EC20 calcium, 100% full calcium; activation, % at 7.2 µM; 340,000 tested, 0.24% active; AID 493008;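 active = activation above the mean over all tested compounds plus 3 SD, cut at about 30% in these data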;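 note: rise in fluorescence read as greater calcium sensitivity of cardiac thin filaments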
TPT1 inh confirm: confirmation of Candida albicans TPT1 inhibitors; shares compounds with TPT1 inh; recombinant caTPT1, fluorescence polarization, RNase T1 coupled; inhibition, % at 5 µM; 2,400 tested, 74% active;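 active = inhibition above the primary screen limit, the mean inhibition of all tested compounds plus 3 SD, cut at about 25% in these data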
RNase T1 inh: blocks Aspergillus oryzae RNase T1, a TPT1 counter-screen; shares compounds with TPT1 inh; RNase T1 cleavage, fluorescence polarization, 1536-well; inhibition, % at 5 µM; 2,400 tested, 83% active; AID 2153;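 active = inhibition above the solvent-only control well mean plus 3 SD, limit set per screening run, cut at about 23% in these data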;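 note: plate controls were DMSO wells with enzyme for no effect and wells without RNase T1 for full effect; inhibitors block cleavage so intact labeled substrate keeps polarization high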
Target sequence (P00651 whole entry, looked up): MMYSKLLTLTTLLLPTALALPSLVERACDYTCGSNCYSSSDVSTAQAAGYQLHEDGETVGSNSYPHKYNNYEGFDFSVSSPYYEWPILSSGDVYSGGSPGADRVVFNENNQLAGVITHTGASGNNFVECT
Starred values were filed as active, the others as inactive; . = not tested or not shown. A selection: hits, their analogues and other compounds. The true share with any hit is near 1.5%.

SMILES | Cardiac RTF inh | IDE inh | IDE cell activ | TPT1 inh | CRFBP-R2 agonist | RTF Ca sens act | TPT1 inh confirm | RNase T1 inh
CC(C)c1cc(-c2cc(C(=O)Nc3ccccc3)on2)nc(NCC2CC2)n1 | . | -1 | . | -1 | . | . | . | .
CCOc1cccc2c1OC(c1cc(OC)c(OC)c(OC)c1)N1N=C(c3ccc(C)o3)CC21 (stereo not given) | -34 | 3 | -5 | 115* | 2 | 16 | 10 | 15
NC(=O)CC(NC(=O)Cc1cccc2ccccc12)c1ccc(NC2CCN(Cc3ccccc3)CC2)c([N+](=O)[O-])c1 (stereo not given) | -5 | -1 | 2 | 26* | 2 | -6 | 29* | 40*
C/C(CC(=O)NCc1ccco1)=N\NC(=O)Cc1ccc(-c2ccccc2)cc1 | -3 | -2 | -7 | 38* | 5 | 5 | 0 | 4
CCOc1ccc(N=C2NC(=O)SC2CC(=O)OC)cc1 (stereo not given) | 2 | -3 | 4 | 2 | -1 | 0 | . | .
Cc1ccc2nc(SCc3nc4ccccc4c(=O)[nH]3)[nH]c2c1 | -3 | 1 | 2 | 4 | -1 | -4 | . | .
CCOc1cc([N+](=O)[O-])cc2c1C(=O)Nc1ccccc1O2 | -10 | 2 | 0 | 30* | 4 | 11 | 44* | 55*
O=C1/C(=C/c2ccc([N+](=O)[O-])cc2)C=C(c2ccccc2)N1c1ccccc1 | -12 | -4 | 3 | 35* | 16 | -2 | 12 | 23*
Cc1ccc(-n2nnnc2SCc2nc3sc(C)c(C)c3c(=O)[nH]2)cc1 | -1 | 8 | -2 | 20 | 4 | 14 | . | .
Cc1ccc(C2C(C(=O)c3ccco3)=C(O)C(=O)N2c2nnc(C)s2)cc1 (stereo not given) | -8 | 2 | -3 | -9 | 25 | 1 | . | .
N#CC1=C(N)SC(N)=C(C#N)C1c1ccnc2ccccc12 | -18 | 6 | -8 | 103* | 19 | 6 | 74* | 85*
O=C1CC2(CCN(C(=O)c3ccccc3Cl)CC2)Oc2ccccc21 | 5 | -1 | 2 | -1 | 1 | -1 | . | .
COc1ccc(C(CNC(=O)c2cc(S(=O)(=O)N3CCCC3)ccc2Cl)N2CCCC2)cc1 (stereo not given) | 6 | 1 | 1 | . | 0 | -8 | . | .
CNCCNC[C@H](Cc1cccc2ccccc12)NCCc1ccccc1 | -16 | 5 | 2 | . | 4 | -5 | . | .
Cc1ccc2nc(/C(C#N)=C/c3ccc(-c4cccc([N+](=O)[O-])c4)o3)[nH]c2c1 | -7 | 3 | -14 | 76* | 30 | -1 | 65* | 74*
CS(=O)(=O)/C(C#N)=C\c1cnc(S(=O)(=O)c2ccccc2)s1 | . | 7 | . | 35* | . | . | 6 | 12
Nc1c(C(=O)Nc2ccc(F)cc2)sc2nc(-c3ccco3)ccc12 | 0 | -1 | -9 | 28* | 4 | 2 | 25* | 33*
O=C1Nc2ccc(Br)cc2C12NNc1ccccc1O2 (stereo not given) | -26 | 3 | 7 | 83* | 13 | -2 | 105* | 110*
CC(C)C(=O)Nc1nnc(SCC(=O)NCc2cccs2)s1 | 1 | 5 | 1 | 32* | -1 | 4 | 1 | 2
O=C(O)c1ccc(NS(=O)(=O)Cc2ccc(Cl)c(Cl)c2)cc1 | -1 | . | 4 | . | -2 | -2 | . | .
COc1ccc(NC(=O)Nc2c(C)noc2-c2ccccc2)cc1 | -2 | -6 | -1 | 42* | 0 | 15 | 6 | 11
O=c1oc2c(O)c(O)cc3c(=O)oc4c(O)c(O)cc1c4c23 | 102* | -6 | 6 | 81* | -2 | -78 | 92* | 17
CN(C)c1ccc(/C=C(\NC(=O)c2ccccc2)C(=O)N/N=C/c2ccc(C(=O)O)cc2)cc1 | -30 | 14 | -5 | 33* | -1 | 5 | 20 | 29*
Cc1csc(NC(=O)c2ccc(COc3ccccc3)o2)n1 | 5 | 0 | 4 | 2 | 1 | -5 | . | .
